The record followed here is PubChem BioAssay AID743446 (Broad Institute, 2014).

Structures are written as SMILES. Potency and affinity values are given separately. Calls of active or inactive are those of the source. The rule behind the calls is not given here.

The test is described as follows: viability loss in HEK293 cells – cell-based, plate reader, cherry-picked samples, cytotoxicity control, dose response (AID 743446). The following applies: active compounds read low; at 26 µM unless noted.
For the compound `COc1ccc(S(=O)(=O)N(C)C[C@@H]2OCc3cnnn3CCCC(=O)N([C@@H](C)CO)C[C@H]2C)cc1`, the max activity is 0% [setting not given] (inactive).

For `c1ccc(COc2ccc(OCCCN3CCCC3)cc2)cc1`, the max activity is -13.8% [at 0.05 µM] (inactive).

Regarding `C[C@H]1CCCCO[C@H](CN(C)C(=O)Nc2cccc3ccccc23)[C@@H](C)CN([C@@H](C)CO)C(=O)c2cc(NS(=O)(=O)c3cn(C)cn3)ccc2O1`, the max activity was 21.9% [at 0.05 µM] (inactive).

Regarding `CCCOc1ccc(F)cc1-c1cc(C(=O)Nc2cc(OC)c(OC)c(OC)c2)[nH]n1`, the max activity is 9.95% [at 3 µM] (inactive).

In the case of `O=C(NCCc1ccccc1)c1ccc2nccnc2c1`, the max activity is 9% (inactive).

`Cc1cc(C)c(C)c(S(=O)(=O)N2CCN(c3ncnc4ccccc34)CC2)c1C`: the max activity is 62% [at 1.6 µM] (inactive).

As to `COc1cccc(-c2cc(C(=O)N3CCCCCC3)no2)c1`, the max activity is -9.64% [at 12 µM] (inactive).

In the case of `CC(=O)c1c(C)[nH]c(C(=O)CN2C(=O)NC(C)(c3ccc(C)cc3)C2=O)c1C` (stereo not given), the max activity was 39.5% (inactive).

In the case of `Nc1ccc(-c2nc3ccc(N)cc3s2)cc1`, the max activity was 53.7% (inactive).

Consider `CC1CN(C(=O)c2cccc(S(=O)(=O)Nc3cc(Cl)ccc3Cl)c2)CC(C)O1` (stereo not given), for which the max activity is 5.34% (inactive).

Regarding `CC1CCCN(c2ncnc3c2cnn3-c2ccccc2)C1` (stereo not given), the max activity was -23.6% [at 12 µM] (inactive).

Take `COc1ccccc1N/C=C/c1onc(C)c1[N+](=O)[O-]`: the max activity was -8.08% [at 0.8 µM] (inactive).

For the compound `C[C@H](CO)N1C[C@H](C)[C@H](CN(C)C(=O)Nc2ccccc2)OCCCC[C@H](C)Oc2ccc(NC(=O)C3CCCCC3)cc2C1=O`, the max activity was 9.5% [at 3 µM] (inactive).

Take `O=C(c1ccccc1)N1CCSc2sccc2C1=O`: the max activity is 36.7% (inactive).

Take `O=C(O)c1cccc(-c2nc3ccccc3[nH]2)c1`: the max activity was -25.9% [at 0.38 µM] (inactive).

As for `COc1cccc(-c2ccc(C3[C@@H]4CN(C(=O)C5CC5)C[C@H]3N4)cc2)c1` (stereo not given in full), the max activity is 15.1% [at 3 µM] (inactive).

On to `O=C(O)c1c2c(nc3ccccc13)/C(=C/c1ccc(O)cc1)CC2`, for which the max activity is 22.6% (inactive).

`Cc1cc(C)n2c(Nc3ccc4c(c3)OCCO4)c(-c3cc4ccccc4o3)nc2n1`: the max activity was 52.8% (inactive).

Regarding `COc1ccc(CCNC(=O)C2CCN(S(=O)(=O)c3ccc(Cl)cc3)CC2)cc1OC`, the max activity was -15% [at 0.05 µM] (inactive).

Regarding `Cc1ccc(-c2nc(-c3ccncc3)no2)cc1C`, the max activity is -14.8% (inactive).

With `O=C(Nc1ccc2c(c1)OCCO2)c1ccc(Cl)cc1Cl`, the max activity was -20.3% [at 3 µM] (inactive).

For `N#C[C@@H]1[C@H](c2ccc(C#CC3CCCCC3)cc2)[C@@H](CO)N1S(=O)(=O)c1ccccc1`, the max activity was 39.8% [at 12 µM] (inactive).

Regarding `O=C(CC1CS(=O)(=O)CC1CC(=O)Nc1ccc2c(c1)OCCO2)Nc1ccc2c(c1)OCCO2` (stereo not given), the max activity is 38.3% [at 0.8 µM] (inactive).

For the compound `O=S1(=O)CCOC[C@H](CC2CCCCC2)N1Cc1ccccc1F`, the max activity is -17.9% [at 0.1 µM] (inactive).

As for `CC(=O)c1ccc(Nc2nc(-c3sc(C)nc3C)cs2)cc1`, the max activity was -13.6% (inactive).

Take `Cc1ccc(CNS(=O)(=O)c2ccc3c(c2)CCN3C(=O)CCCC(=O)O)cc1`: the max activity was 14.5% [at 6 µM] (inactive).

On to `N#C[C@H]1[C@@H](c2ccc(C3=CCCCC3)cc2)[C@H](CO)N1C(=O)c1ccccn1`, for which the max activity is 74.4% [at 12 µM] (inactive).

For `COc1ccc(-n2cc(C(=O)c3ccccc3O)cn2)cc1`, the max activity is 69.9% [at 3 µM] (inactive).

For `Nc1nccc(-c2cc(-c3ccc(Cl)cc3Cl)no2)n1`, the max activity is 47.2% [at 6 µM] (inactive).

Regarding `COc1ccc(C(=O)Nc2ccc3ncccc3c2)cc1`, the max activity is -20.3% (inactive).

Regarding `O=C(Cc1ccncc1)NCC[C@H]1CC[C@H](NC(=O)C2CCCC2)[C@H](CO)O1`, the max activity was 13.9% [at 0.1 µM] (inactive).

For the compound `CCc1nc(Sc2nnnn2-c2ccccc2)c2c3c(sc2n1)CCCC3`, the max activity is -13.3% (inactive).

`C[C@H](CO)N1C[C@H](C)[C@H](CN(C)C(=O)Nc2cccc3ccccc23)OCCCC[C@H](C)Oc2ccc(NC(=O)NC3CCCCC3)cc2C1=O`: the max activity is 68.9% (inactive).

As to `NCC[C@H]1CC[C@H](NS(=O)(=O)Cc2ccccc2)[C@@H](CO)O1`, the max activity was 24.3% (inactive).

With `Cc1cc(C(=O)COC(=O)C2CC2)c(C)n1-c1ccc(F)cc1`, the max activity is 9.72% [at 12 µM] (inactive).
